# Data: PubChem BioAssay AID624255 (Broad Institute, 2012)
# Hit rate of the full screen: of about 77,000 compounds, about 4,600 (6%) were called active. Not shown: some 1% with an inconclusive outcome.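 How the source made its calls: active means mean inhibition above about 93%, with at least 55% of replicates each passing it (limit read from the data, passing the limit was not always enough); inconclusive means only one of those two conditions holds; inactive means neither condition holds.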 The entries come from a sample that favours actives as a whole.
# Assay: growth inhibition of T. cruzi in host fibroblasts – cell-based, beta-gal Tulahuen parasites, NIH3T3 host, luminescence, primary screen (AID 624255)
# Details: T. cruzi beta-gal in NIH3T3, GalScreen luminescence, 90 h; at 8.34 µM; hits give high values
row,Structure (SMILES),inhibition
1,CC(C)(C)[S@@](=O)N1Cc2cc(C(=O)NCc3ccc4c(c3)OCO4)nc(-c3cccc(-c4ccccc4)c3)c2[C@H]1CCO,99.7% (active)
2,COCC(=O)N(C)C[C@@H]1Oc2cc(C#CC3CC3)ccc2S(=O)(=O)N([C@H](C)CO)C[C@H]1C,-43% (inactive)
3,CCCC(=O)Nc1ccc2c(c1)OC[C@@H](C)N(CC1CCOCC1)C[C@H](C)[C@H](OC)CN(C)C2=O,7.69% (inactive)
4,C[C@@H]1CCCCO[C@H](CN(C)Cc2ccccc2)[C@H](C)CN([C@H](C)CO)C(=O)c2cc(NS(=O)(=O)c3ccc(Cl)cc3)ccc2O1,109% (active)
5,C[C@@H](NC(=O)[C@H]1[C@H](CO)[C@H]2Cn3c(cccc3=O)[C@@H]1N2Cc1cccnc1)c1ccccc1,50% (inactive)
6,O=C(c1cccnc1)N1C[C@H]2[C@@H](c3ccccc31)[C@@H](CO)N2C(=O)Nc1ccccc1F,-1.74% (inactive)
7,CNC(=O)C[C@H]1CC[C@H]2[C@@H](COc3ccc(NS(=O)(=O)c4ccc(F)cc4)cc3C(=O)N2C)O1,17.2% (inactive)
8,CO[C@@H]1CC[C@@H]2CCOc3c(C#N)cccc3C(=O)N(C)C[C@@H](OC)[C@@H](C)C(=O)N(C)C[C@H]1O2,11.7% (inactive)
9,O=C(C1CCC1)N1CCCCN2[C@H](CO)[C@H](c3ccc(-c4ccncc4)cc3)[C@@H]2C1,99.7% (active)
10,CO[C@H]1CN(C)C(=O)c2cc(NC(=O)C3CCC3)ccc2OC[C@H](C)N(Cc2nccs2)C[C@H]1C,16.8% (inactive)
11,C/C=C/c1ccc([C@H]2[C@@H](CO)N(C(=O)Cc3ccncc3)[C@@H]2CNC(C)=O)cc1,13.1% (inactive)
12,O=C([C@H]1N[C@H]2c3ccc(-c4ccccc4)c(=O)n3C[C@H]2[C@@H]1CO)N1CCOCC1,-8.75% (inactive)
13,COc1ccc(S(=O)(=O)Nc2ccc3c(c2)C(=O)N([C@@H](C)CO)C[C@H](C)[C@H](CN(C)Cc2ccc(C(F)(F)F)cc2)OCCCC[C@@H](C)O3)cc1,63.1% (inactive)
14,COc1cccc(S(=O)(=O)N(C)C[C@H]2Oc3cc(C#CCN(C)C)ccc3S(=O)(=O)N([C@H](C)CO)C[C@H]2C)c1,75.2% (inactive)
15,CC(C)CC#Cc1ccc2c(c1)O[C@H](CN(C)Cc1ccncc1)[C@H](C)CN([C@H](C)CO)S2(=O)=O,118% (active)
16,CC(C)CC#Cc1cnc2c(c1)C(=O)N([C@H](C)CO)C[C@H](C)[C@H](CN(C)CC1CCOCC1)O2,60.8% (inactive)
17,C[C@@H]1CCCCO[C@@H](CN(C)Cc2ccc(C(=O)O)cc2)[C@H](C)CN([C@@H](C)CO)C(=O)c2cc(NC(=O)C3CCCCC3)ccc2O1,-8.6% (inactive)
18,COc1cccc(CNC(=O)C[C@H]2CC[C@@H](NC(C)=O)[C@@H](CO)O2)c1,-45.2% (inactive)
19,C[C@@H]1CN([C@@H](C)CO)C(=O)c2cc(NC(=O)Nc3ccc4c(c3)OCO4)ccc2O[C@@H](C)CCCCO[C@@H]1CN(C)Cc1ccccc1,41.8% (inactive)
20,C[C@H](O)C#Cc1ccc2c(c1)O[C@@H](CN(C)C(=O)C1CC1)[C@H](C)CN([C@H](C)CO)S2(=O)=O,-20.8% (inactive)
21,Cc1ccccc1-c1ccc2c(c1)O[C@H](CN(C)C)[C@@H](C)CN([C@H](C)CO)S2(=O)=O,30% (inactive)
22,CC(C)NC(=O)Nc1ccc2c(c1)C(=O)N([C@@H](C)CO)C[C@H](C)[C@H](CN(C)C(=O)Nc1ccc(F)cc1)OCCCC[C@@H](C)O2,10.6% (inactive)
23,CCC(=O)Nc1ccc2c(c1)OC[C@H](C)N(Cc1ccccc1OC)C[C@@H](C)[C@@H](OC)CN(C)C2=O,32.5% (inactive)

row,Structure (SMILES),inhibition
1,COc1cccc(S(=O)(=O)N2CCCCN3[C@H](CO)[C@H](c4ccc(-c5ccncc5)cc4)[C@H]3C2)c1,111% (active)
2,CCC(=O)Nc1ccc2c(c1)C(=O)N(C)[C@H]1CC[C@H](CC(=O)NC3Cc4ccccc4C3)O[C@H]1CO2,37.2% (inactive)
3,CNC[C@@H]1Oc2cc(-c3ccccc3OC)ccc2S(=O)(=O)N([C@@H](C)CO)C[C@H]1C,42.1% (inactive)
4,C[C@@H]1CN([C@H](C)CO)S(=O)(=O)c2ccc(/C=C/c3ccccc3)cc2O[C@@H]1CN(C)Cc1ccccc1,81.9% (inactive)
5,Cc1ccccc1S(=O)(=O)N1CC[C@H]2[C@H](CO)Nc3ccc(-c4cccc(F)c4)cc3[C@H]21,100% (active)
6,O=C(C[C@@H]1CC[C@H]2[C@@H](COC[C@H](O)CN2S(=O)(=O)c2ccc(F)cc2)O1)N[C@H]1CCN(Cc2ccccc2)C1,67.7% (inactive)
7,C[C@H]1CCCCO[C@@H](CN(C)Cc2ccc3c(c2)OCO3)[C@@H](C)CN([C@@H](C)CO)C(=O)c2cc(NC(=O)Nc3ccc(F)cc3)ccc2O1,77.3% (inactive)
8,O=C(C[C@H]1CC[C@H]2[C@@H](COC[C@@H](O)CN2CCC(F)(F)F)O1)NCc1ccc2c(c1)OCO2,-35.7% (inactive)
9,COCC(=O)N1C[C@H](C)[C@@H](OC)CN(C)C(=O)c2cc(NC(=O)c3ccc(OC)cc3)ccc2OC[C@H]1C,5.7% (inactive)
10,CC(C)NC(=O)Nc1ccc2c(c1)C(=O)N([C@H](C)CO)C[C@@H](C)[C@@H](CN(C)S(=O)(=O)c1ccc(Cl)cc1)OCCCC[C@H](C)O2,55% (inactive)
11,CCCC#Cc1ccc2c(c1)O[C@@H](CN(C)C(=O)c1ccccc1F)[C@H](C)CN([C@H](C)CO)S2(=O)=O,97.6% (active)
12,O=C(NC1CCCCC1)[C@@H]1[C@@H](CO)[C@@H]2Cn3c(cccc3=O)[C@@H]2N1C(=O)CC1CC1,-9.4% (inactive)
13,Cc1ccccc1-c1ccc([C@@H]2[C@@H](CO)N3CCCCN(C(=O)Nc4cccc(F)c4)C[C@H]23)cc1,91.9% (inactive)
14,CS(=O)(=O)N1[C@@H](C#N)[C@H](c2ccc(C#CC3CCCCC3)cc2)[C@@H]1CO,105% (active)
15,CC(=O)N1[C@H](CO)[C@H]2c3ccccc3N(C(=O)c3ccc(F)cc3)C[C@H]21,14.7% (inactive)
16,Cc1ccc(S(=O)(=O)N[C@H]2CC[C@@H](CC(=O)NCCCN(C)C)O[C@H]2CO)cc1,-52% (inactive)
17,C[C@@H]1CN([C@@H](C)CO)C(=O)c2cc(NC(=O)C3CCCCC3)ccc2O[C@@H](C)CCCCO[C@H]1CN(C)Cc1ccncc1,106% (active)
18,C[C@@H]1CN([C@H](C)CO)C(=O)c2cc(NC(=O)Nc3ccccc3)ccc2O[C@H]1CN(C)Cc1ccc(Cl)c(Cl)c1,-217% (inactive)
19,C[C@H]1CN([C@@H](C)CO)C(=O)c2cc(C#CC(C)(C)O)cnc2O[C@H]1CN(C)C(=O)CC1CC1,-14.6% (inactive)
20,N#C[C@H]1N[C@H](CO)[C@@H]1c1ccc(C#Cc2ccccc2F)cc1,24.3% (inactive)
21,CCC(=O)N1CC[C@H]2[C@@H]1c1cc(-c3ccc(C#N)cc3)ccc1N(C)[C@H]2CO,58.1% (inactive)
22,CC(C)C#Cc1ccc([C@@H]2[C@H]3CN(C(=O)NC(C)C)CCCCN3[C@H]2CO)cc1,43.5% (inactive)
23,COc1ccccc1-c1ccc2c(c1)O[C@H](CN(C)S(=O)(=O)c1ccc(C)cc1)[C@@H](C)CN([C@H](C)CO)S2(=O)=O,124% (active)

row,Structure (SMILES),inhibition
1,COc1ccc(S(=O)(=O)Nc2ccc3c(c2)C(=O)N([C@H](C)CO)C[C@H](C)[C@H](CN(C)Cc2ccc(C(F)(F)F)cc2)O3)cc1,100% (active)
2,COc1ccc(CN(C)C[C@H]2OCCCC[C@@H](C)Oc3ccc(NS(C)(=O)=O)cc3C(=O)N([C@@H](C)CO)C[C@H]2C)cc1,89.5% (inactive)
3,C[C@H]1CCCCO[C@H](CN(C)CC2CCCCC2)[C@@H](C)CN([C@@H](C)CO)C(=O)c2cc(NS(=O)(=O)c3ccc(Cl)cc3)ccc2O1,88% (inactive)
4,COc1ccc(S(=O)(=O)Nc2ccc3c(c2)CC(=O)N([C@@H](C)CO)C[C@@H](C)[C@H](CN(C)S(=O)(=O)c2ccccc2)O3)cc1,0.553% (inactive)
5,CN1c2ccc(-c3ccc(C#N)cc3)cc2[C@@H]2[C@@H](CCN2S(=O)(=O)c2cccc(F)c2)[C@@H]1CO,72.5% (inactive)
6,Cc1cccc(S(=O)(=O)N2C[C@H]3[C@@H](c4ccccc42)[C@H](CO)N3Cc2ccc3c(c2)OCO3)c1,72.7% (inactive)
7,C[C@H]1CN([C@@H](C)CO)C(=O)c2cc(-c3cccc(F)c3)cnc2O[C@@H]1CN(C)S(C)(=O)=O,36.8% (inactive)
8,C[C@@H]1CCCCO[C@@H](CN(C)C(=O)NC2CCCCC2)[C@H](C)CN([C@@H](C)CO)C(=O)c2cc(NC(=O)Nc3ccc(F)cc3)ccc2O1,54.3% (inactive)
9,O=C(C1CCC1)N1C[C@@H]2[C@H](c3ccccc31)[C@H](CO)N2C(=O)c1ccccc1,11.8% (inactive)
10,O=C(c1ccccc1)N1CC[C@H]2[C@H](CO)Nc3ccc(-c4ccc(F)cc4)cc3[C@H]21,59.1% (inactive)
11,COc1ccc(CN(C)C[C@@H]2OCCCC[C@H](C)Oc3ccc(NS(C)(=O)=O)cc3C(=O)N([C@@H](C)CO)C[C@H]2C)cc1,0.374% (inactive)
12,O=C(C1CCC1)N1CCCCN2[C@H](CO)[C@H](c3ccc(-c4cccc(F)c4)cc3)[C@@H]2C1,99.7% (active)
13,C[C@H](CO)N1C[C@H](C)[C@H](CN(C)CC2CC2)OCCCC[C@H](C)Oc2ccc(NS(=O)(=O)c3cccs3)cc2C1=O,38% (inactive)
14,CCN1[C@@H]2Cn3c(ccc(-c4cccnc4)c3=O)[C@H]1[C@@H](C(=O)NC1CCCCC1)[C@@H]2CO,-16.4% (inactive)
15,COc1ccccc1C#Cc1ccc([C@@H]2[C@H](CO)N3CCCCN(C(=O)C4CC4)C[C@@H]23)cc1,110% (active)
16,C[C@H]1CN([C@@H](C)CO)C(=O)Cc2cc(NC(=O)Cc3cn(C)c4ccccc34)ccc2O[C@H]1CN(C)Cc1ccccc1,83.1% (inactive)
17,Cc1ccc(-c2cnc3c(c2)C(=O)N([C@H](C)CO)C[C@@H](C)[C@H](CN(C)Cc2ccccc2C(=O)O)O3)cc1,-6.32% (inactive)
18,CO[C@@H]1CN(C)C(=O)c2cc(NC(=O)C3CCCCC3)ccc2OC[C@@H](C)N(C(=O)Nc2ccc(C(F)(F)F)cc2)C[C@H]1C,15.6% (inactive)
19,Cc1noc(C)c1NC(=O)Nc1ccc2c(c1)C(=O)N([C@H](C)CO)C[C@H](C)[C@@H](CN(C)S(C)(=O)=O)OCCCC[C@H](C)O2,11.5% (inactive)
20,COCC(=O)N(C)C[C@H]1Oc2ncc(-c3cccc(OC)c3)cc2C(=O)N([C@H](C)CO)C[C@H]1C,-6.11% (inactive)
21,CO[C@@H]1CC[C@@H]2CCOc3ccc(C#N)cc3C(=O)N(C)C[C@@H](OC)[C@@H](C)C(=O)N(C)C[C@H]1O2,26.1% (inactive)
22,CC(C)NC(=O)Nc1ccc2c(c1)C(=O)N(C)[C@@H]1CC[C@H](CC(=O)NCC3CCCCC3)O[C@@H]1CO2,-5.5% (inactive)
